Source: the supplement of paper PMC7393113
± gives the standard deviation of the averaged measurements.

system: iBMDM (immortalised mouse bone-marrow-derived macrophages), LPS-stimulated; assay: mitochondrial superoxide (MitoSOX fluorescence) fold increase over unstimulated control; higher = more LPS-induced mitochondrial ROS (less inhibition); conditions: inhibitor concentration: 500 nM; LPS: 100 ng/ml; time after LPS: 4 h
Method in brief: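 Values are fold induction of mitochondrial superoxide relative to untreated macrophages, as a mean of replicates. Immortalised mouse bone-marrow-derived macrophages, seeded in triplicate in black 96-well plates, spent 20 h in phenol-red-free 1% FCS/DMEM before a 30 min pretreatment with kinase inhibitors (500 nM). After 10 min loading with 1 μM MitoSox, cells received LPS (100 ng/ml), and fluorescence (510/580 nm) was measured every 60 min for 4 h.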

SMILES	mitochondrial superoxide
CCN1CCN(Cc2ccc(Nc3ncc(F)c(-c4cc(F)c5nc(C)n(C(C)C)c5c4)n3)nc2)CC1	1.36 ± 0.022
Cc1ccc(S(=O)(=O)Nc2nc3ccccc3nc2Nc2ccc3nsnc3c2)cc1	1.56 ± 0.041
Oc1ccc(Nc2nc(-c3ccc(Cl)cc3)cs2)cc1	1.71 ± 0.11
